The target of assay [1] is Tyrosine-protein kinase Fyn (Homo sapiens) (UniProt P06241). Particulars: at 1 µM.
The target of assay [2] is Tyrosine-protein kinase HCK (Homo sapiens) (UniProt P08631). Particulars: at 0.1 µM.
The target is the same in assay [3]. Particulars: at 1 µM.
Assay [4] deals with Insulin-like growth factor 1 receptor (Homo sapiens) (UniProt P08069). As to conditions: at 0.1 µM.
The target is the same in assay [5]. Particulars: at 1 µM.
Assay [6] has as its target Insulin receptor (Homo sapiens) (UniProt P06213). As to conditions: at 0.1 µM.
For assay [7] the target is unchanged. As to conditions: at 1 µM.
Assay [8] deals with Insulin receptor-related protein (Homo sapiens) (UniProt P14616). As to conditions: at 0.1 µM.
Insulin receptor-related protein (Homo sapiens), sequence (P14616 27-742 limits assumed): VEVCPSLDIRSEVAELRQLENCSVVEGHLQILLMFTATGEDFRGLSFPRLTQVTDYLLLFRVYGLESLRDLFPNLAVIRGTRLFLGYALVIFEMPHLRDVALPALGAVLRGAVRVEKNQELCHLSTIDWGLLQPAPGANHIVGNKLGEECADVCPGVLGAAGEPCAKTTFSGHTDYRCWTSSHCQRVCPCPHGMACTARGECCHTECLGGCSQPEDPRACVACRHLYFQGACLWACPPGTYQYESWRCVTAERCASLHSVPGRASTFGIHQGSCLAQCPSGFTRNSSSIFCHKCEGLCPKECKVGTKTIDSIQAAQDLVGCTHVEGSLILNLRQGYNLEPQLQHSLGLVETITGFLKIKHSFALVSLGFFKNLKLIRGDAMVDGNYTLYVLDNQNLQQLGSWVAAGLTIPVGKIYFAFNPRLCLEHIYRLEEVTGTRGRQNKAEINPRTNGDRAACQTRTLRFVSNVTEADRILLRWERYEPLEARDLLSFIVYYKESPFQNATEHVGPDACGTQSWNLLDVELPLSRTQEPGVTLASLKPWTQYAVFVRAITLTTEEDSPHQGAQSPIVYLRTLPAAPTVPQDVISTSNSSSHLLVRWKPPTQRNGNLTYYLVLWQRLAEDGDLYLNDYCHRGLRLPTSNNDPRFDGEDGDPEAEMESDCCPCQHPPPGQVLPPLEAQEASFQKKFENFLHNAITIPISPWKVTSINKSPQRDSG
Insulin receptor-related protein (Homo sapiens), sequence (P14616 747-1297 limits assumed): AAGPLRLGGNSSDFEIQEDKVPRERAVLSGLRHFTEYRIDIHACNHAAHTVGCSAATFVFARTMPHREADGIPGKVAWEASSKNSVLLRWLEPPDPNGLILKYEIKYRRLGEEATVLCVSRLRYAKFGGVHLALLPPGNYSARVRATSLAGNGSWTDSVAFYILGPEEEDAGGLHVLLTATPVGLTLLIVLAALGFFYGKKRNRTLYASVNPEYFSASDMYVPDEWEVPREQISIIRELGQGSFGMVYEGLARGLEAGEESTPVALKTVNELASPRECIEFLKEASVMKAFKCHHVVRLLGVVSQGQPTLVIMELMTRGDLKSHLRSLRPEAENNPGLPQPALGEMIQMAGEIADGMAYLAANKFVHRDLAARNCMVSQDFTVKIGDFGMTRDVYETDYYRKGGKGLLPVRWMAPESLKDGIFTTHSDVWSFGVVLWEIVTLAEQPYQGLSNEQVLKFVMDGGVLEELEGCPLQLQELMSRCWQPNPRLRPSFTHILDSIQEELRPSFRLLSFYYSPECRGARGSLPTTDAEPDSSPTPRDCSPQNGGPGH
For assay [9] the target is unchanged. As to conditions: at 1 µM.
Assay [10] has as its target T1, Tyrosine-protein kinase ITK/TSK (Homo sapiens) (UniProt Q08881).
T1 sequence (whole entry): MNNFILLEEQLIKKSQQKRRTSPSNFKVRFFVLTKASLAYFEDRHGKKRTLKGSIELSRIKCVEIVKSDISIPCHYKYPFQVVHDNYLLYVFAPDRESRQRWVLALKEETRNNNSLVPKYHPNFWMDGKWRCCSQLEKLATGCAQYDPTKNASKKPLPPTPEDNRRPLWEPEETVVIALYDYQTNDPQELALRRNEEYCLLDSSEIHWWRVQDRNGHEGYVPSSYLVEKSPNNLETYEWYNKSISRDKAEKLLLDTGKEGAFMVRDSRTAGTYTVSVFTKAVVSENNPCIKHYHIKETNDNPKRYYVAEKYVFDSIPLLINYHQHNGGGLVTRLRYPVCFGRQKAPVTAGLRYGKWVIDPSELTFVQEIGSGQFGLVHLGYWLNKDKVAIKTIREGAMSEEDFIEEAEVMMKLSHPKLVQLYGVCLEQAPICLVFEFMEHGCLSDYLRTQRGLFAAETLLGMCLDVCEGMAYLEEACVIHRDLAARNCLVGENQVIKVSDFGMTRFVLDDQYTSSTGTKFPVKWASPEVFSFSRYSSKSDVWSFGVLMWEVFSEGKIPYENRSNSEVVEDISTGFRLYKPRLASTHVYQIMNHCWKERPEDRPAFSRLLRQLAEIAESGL
As to conditions: at 0.1 µM.

In assay [11] the target is T1, Tyrosine-protein kinase ITK/TSK (Homo sapiens). Particulars: at 1 µM.
Assay [12] deals with Tyrosine-protein kinase JAK1 (Homo sapiens) (UniProt P23458). As to conditions: at 0.1 µM.
Tyrosine-protein kinase JAK1 (Homo sapiens), sequence (P23458 whole entry): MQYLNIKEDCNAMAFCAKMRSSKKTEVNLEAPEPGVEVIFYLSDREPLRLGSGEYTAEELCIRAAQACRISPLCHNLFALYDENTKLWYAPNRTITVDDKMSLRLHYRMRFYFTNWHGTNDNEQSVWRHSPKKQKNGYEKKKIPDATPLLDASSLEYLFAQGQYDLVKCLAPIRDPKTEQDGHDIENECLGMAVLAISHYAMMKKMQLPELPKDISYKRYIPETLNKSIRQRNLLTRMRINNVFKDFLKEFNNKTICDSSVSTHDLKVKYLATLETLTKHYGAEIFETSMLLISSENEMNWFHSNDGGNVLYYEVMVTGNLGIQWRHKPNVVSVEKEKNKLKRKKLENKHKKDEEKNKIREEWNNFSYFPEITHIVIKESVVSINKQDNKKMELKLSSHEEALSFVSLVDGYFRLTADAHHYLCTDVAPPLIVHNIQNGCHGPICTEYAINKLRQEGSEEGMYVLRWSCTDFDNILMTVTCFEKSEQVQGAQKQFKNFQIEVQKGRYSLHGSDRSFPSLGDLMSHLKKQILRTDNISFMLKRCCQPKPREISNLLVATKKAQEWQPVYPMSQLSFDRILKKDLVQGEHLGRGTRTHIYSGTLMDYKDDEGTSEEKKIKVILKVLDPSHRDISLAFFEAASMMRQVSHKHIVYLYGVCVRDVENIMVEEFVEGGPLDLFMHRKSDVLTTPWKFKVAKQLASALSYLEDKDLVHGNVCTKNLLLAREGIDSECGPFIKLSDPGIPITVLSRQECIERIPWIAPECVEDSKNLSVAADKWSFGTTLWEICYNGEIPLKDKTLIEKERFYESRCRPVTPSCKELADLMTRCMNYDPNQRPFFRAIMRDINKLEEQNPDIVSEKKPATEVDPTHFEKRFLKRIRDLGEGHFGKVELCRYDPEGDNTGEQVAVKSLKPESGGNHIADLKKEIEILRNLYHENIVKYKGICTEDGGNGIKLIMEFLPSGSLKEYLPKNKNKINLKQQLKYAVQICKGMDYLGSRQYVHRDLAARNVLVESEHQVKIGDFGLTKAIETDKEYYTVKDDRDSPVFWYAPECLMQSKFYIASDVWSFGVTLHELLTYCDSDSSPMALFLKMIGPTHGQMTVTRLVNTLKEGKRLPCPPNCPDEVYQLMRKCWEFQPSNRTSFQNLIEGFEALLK
For assay [13] the target is unchanged. As to conditions: at 1 µM.
For assay [14], the target named is Tyrosine-protein kinase JAK2 (Homo sapiens) (UniProt O60674). As to conditions: at 0.1 µM.
Tyrosine-protein kinase JAK2 (Homo sapiens), sequence (O60674 whole entry): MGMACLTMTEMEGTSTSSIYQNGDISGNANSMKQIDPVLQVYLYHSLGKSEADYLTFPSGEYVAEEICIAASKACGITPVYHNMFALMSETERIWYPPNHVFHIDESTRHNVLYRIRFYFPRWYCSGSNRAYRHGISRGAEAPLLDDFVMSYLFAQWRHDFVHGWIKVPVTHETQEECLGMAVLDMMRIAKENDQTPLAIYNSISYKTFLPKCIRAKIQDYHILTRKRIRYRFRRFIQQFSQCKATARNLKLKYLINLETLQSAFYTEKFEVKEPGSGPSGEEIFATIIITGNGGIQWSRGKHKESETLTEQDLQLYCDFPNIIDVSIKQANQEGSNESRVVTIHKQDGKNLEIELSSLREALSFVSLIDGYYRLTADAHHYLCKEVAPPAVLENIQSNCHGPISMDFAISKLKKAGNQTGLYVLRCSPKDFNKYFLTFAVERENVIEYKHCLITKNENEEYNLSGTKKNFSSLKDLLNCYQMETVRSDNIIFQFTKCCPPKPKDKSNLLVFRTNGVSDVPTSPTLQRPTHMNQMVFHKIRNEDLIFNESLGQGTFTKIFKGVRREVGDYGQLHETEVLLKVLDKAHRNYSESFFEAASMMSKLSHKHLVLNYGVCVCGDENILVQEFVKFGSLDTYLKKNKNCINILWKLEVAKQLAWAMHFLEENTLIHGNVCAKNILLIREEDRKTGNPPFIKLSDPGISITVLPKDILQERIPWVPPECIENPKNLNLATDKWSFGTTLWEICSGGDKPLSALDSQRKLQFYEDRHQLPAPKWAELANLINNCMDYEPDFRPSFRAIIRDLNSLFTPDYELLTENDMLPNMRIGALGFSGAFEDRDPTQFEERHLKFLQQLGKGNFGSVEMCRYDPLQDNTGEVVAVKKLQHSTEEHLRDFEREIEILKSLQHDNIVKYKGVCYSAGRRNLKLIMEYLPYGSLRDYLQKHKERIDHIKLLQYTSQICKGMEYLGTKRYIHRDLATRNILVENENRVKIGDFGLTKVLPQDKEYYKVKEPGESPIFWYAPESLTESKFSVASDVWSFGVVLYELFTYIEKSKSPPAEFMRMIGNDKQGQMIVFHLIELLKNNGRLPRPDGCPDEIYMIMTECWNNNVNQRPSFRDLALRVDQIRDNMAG
The target is the same in assay [15]. Particulars: at 1 µM.
The target of assay [16] is T2, Tyrosine-protein kinase JAK3 (Homo sapiens) (UniProt P52333).
T2 sequence (whole entry): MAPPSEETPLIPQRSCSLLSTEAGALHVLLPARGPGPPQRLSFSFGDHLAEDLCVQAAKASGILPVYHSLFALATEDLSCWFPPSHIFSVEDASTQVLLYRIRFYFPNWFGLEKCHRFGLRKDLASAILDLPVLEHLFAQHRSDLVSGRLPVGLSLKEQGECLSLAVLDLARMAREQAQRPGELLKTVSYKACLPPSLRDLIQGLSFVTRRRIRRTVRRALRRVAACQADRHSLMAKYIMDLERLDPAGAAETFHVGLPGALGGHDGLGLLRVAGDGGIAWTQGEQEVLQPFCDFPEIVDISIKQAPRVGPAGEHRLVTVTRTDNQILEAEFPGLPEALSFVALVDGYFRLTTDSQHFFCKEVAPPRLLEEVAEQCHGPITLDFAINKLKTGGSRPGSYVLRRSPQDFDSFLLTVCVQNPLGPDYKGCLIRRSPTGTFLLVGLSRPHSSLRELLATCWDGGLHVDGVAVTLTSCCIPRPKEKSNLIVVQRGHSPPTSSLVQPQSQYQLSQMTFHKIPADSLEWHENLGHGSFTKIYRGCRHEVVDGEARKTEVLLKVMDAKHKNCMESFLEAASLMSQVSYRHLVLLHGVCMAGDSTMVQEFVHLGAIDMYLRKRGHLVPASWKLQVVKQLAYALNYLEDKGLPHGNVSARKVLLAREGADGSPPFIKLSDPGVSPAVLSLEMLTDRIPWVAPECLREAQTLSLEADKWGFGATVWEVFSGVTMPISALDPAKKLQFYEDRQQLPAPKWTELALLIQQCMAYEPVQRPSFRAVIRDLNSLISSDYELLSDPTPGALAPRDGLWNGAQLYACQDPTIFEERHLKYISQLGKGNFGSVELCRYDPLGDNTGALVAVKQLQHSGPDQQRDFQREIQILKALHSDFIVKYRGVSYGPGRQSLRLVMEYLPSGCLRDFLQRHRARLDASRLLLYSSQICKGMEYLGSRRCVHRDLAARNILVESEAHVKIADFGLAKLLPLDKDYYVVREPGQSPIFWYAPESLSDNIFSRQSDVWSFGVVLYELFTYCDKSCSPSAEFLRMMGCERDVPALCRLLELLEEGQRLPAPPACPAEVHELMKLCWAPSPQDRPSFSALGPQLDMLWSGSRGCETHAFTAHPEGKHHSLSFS
Particulars: at 0.1 µM.

For assay [17], the target named is T2, Tyrosine-protein kinase JAK3 (Homo sapiens). As to conditions: at 1 µM.
In assay [18] the target is Vascular endothelial growth factor receptor 2 (Homo sapiens) (UniProt P35968). Particulars: at 0.1 µM.
Assay [19] has the same target. Particulars: at 1 µM.
Assay [20] concerns the target Mast/stem cell growth factor receptor Kit (Homo sapiens) (UniProt P10721). As to conditions: at 0.1 µM.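 Further: values are mean inhibition of KIT, from the GSK PKIS dataset.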

Mast/stem cell growth factor receptor Kit (Homo sapiens), sequence (P10721 whole entry): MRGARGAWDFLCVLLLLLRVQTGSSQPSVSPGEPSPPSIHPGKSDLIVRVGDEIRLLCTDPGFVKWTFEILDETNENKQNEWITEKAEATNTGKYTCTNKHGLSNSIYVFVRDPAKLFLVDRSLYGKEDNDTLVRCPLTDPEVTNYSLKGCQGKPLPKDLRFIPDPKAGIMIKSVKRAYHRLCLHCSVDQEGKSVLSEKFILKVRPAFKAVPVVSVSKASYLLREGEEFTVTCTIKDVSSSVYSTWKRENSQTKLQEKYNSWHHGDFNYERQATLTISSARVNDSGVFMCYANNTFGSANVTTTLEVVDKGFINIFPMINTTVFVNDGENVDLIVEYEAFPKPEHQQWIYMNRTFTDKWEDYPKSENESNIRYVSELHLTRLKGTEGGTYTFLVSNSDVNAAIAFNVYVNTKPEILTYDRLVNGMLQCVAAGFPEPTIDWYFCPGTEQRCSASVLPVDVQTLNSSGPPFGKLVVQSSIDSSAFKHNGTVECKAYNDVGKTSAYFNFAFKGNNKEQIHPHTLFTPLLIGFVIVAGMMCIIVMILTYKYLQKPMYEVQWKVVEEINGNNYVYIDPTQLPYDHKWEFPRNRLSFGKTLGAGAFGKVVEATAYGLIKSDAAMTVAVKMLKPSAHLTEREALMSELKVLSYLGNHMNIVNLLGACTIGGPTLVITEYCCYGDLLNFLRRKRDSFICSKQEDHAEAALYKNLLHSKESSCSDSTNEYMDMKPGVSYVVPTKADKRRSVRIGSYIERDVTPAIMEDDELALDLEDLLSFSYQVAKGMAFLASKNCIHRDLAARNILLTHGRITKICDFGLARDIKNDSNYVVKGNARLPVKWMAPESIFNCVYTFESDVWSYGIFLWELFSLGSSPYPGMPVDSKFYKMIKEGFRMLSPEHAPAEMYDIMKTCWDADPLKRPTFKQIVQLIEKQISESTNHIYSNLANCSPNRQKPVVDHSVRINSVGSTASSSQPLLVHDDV
Tyrosine-protein kinase HCK (Homo sapiens), sequence (P08631 2-526 limits assumed): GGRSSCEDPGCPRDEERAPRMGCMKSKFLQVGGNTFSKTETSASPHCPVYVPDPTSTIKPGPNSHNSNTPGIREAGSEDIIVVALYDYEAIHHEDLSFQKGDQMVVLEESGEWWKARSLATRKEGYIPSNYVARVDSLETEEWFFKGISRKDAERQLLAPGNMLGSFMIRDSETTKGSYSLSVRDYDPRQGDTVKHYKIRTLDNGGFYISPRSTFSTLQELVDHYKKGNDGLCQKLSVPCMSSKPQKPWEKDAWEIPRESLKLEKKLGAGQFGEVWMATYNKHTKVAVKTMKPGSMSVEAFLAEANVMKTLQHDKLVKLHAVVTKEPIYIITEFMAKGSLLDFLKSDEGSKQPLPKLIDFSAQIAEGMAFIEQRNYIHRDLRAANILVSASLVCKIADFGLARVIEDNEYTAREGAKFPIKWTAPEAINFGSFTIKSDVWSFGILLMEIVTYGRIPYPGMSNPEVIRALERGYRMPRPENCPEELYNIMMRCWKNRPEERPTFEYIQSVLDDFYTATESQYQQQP

The term inhibition denotes the drop in the measured response relative to a control, in per cent. On to `CC1=C(C(=O)Nc2ccc3[nH]ncc3c2)C(c2ccc(Cl)c(Cl)c2)CC(=O)N1` (stereo not given), for which the inhibition in assay [1] is 2.37%; in assay [2], 6.21%; in [3], 7.31%; in [4] it was -0.16%; in assay [5], 1.11%; in assay [6] it was 1.45%. Moreover, the inhibition worked out at 1.96% in [7]; 0.58% in [8]; 1.03% in [9]; 1.18% in assay [10]; 0.67% in assay [11]; 5.41% in [12]. For the same compound, the inhibition is 36.6% in assay [13]; 1.94% in [14]; 23.5% in assay [15]; 0.78% in assay [16]; 18% in assay [17]; 3.14% in assay [18]. For the same compound, the figures for the inhibition in assay [19] and in assay [20] were 5.12% and 3.22%, respectively.
Regarding `CCn1c(-c2nonc2N)nc2cnc(Oc3cccc(NC(=O)c4ccc(OCCN5CCOCC5)cc4)c3)cc21`, the inhibition was 5.35% in [1]; 6.47% in assay [2]; 4.67% in [3]; -0.59% in assay [4]; 1.49% in [5]; 5.62% in [6]. For the same compound, the inhibition in [7] stood at 7.3%; in assay [8], 1.29%; in assay [9], 0.16%; in assay [10], 0.81%; in assay [11] it was 0.94%; in assay [12], 4.42%. Moreover, the inhibition was 12.1% in assay [13]; 5.74% in assay [14]; 1.29% in assay [15]; 0.31% in assay [16]; -0.45% in assay [17]; 5.67% in [18]. The inhibition was 7.83% in [19] and 5.45% in assay [20].
For `Cn1cc(C=C2C(=O)Nc3cccnc32)c2ccccc21`, the inhibition in assay [1] came to 15.4%; in assay [2], 6.56%; in [3] it was 42.1%; in assay [4], 1.72%; in assay [5] it was 8.98%; in assay [6], 3.49%. The inhibition in assay [7] came out at 20.1%; in assay [8] it was 0.41%; in [9], 1.8%; in assay [10], 2.56%; in [11], 15.7%; in [12], 1.61%. Also, the inhibition in assay [13] was -6.11%; in [14], 0.37%; in assay [15], 2.77%; in assay [16], -0.5%; in [17], 4.53%; in [18], 14.7%. Besides, the inhibition is 54.8% in assay [19] and 11.3% in [20].
For `CC(C)=Cc1cccc2c1/C(=N/Nc1ccc(S(N)(=O)=O)cc1)C(=O)N2`, the inhibition in [1] was determined as 27.3%; in assay [2] it was 2.33%; in assay [3] it was 21.4%; in [4] it was 2.45%; in assay [5], 8.58%; in assay [6], 1.28%. In addition, the inhibition in [7] was found to be 13.6%; in assay [8], 1.95%; in [9], 2.95%; in [10], 0.64%; in [11], 4.66%; in [12] it was 2.53%. Moreover, the inhibition in assay [13] was determined as 17.6%; in assay [14], 2.18%; in assay [15], 34.2%; in [16] it was 5.65%; in assay [17] it was 54.4%; in assay [18] it was 8.9%. Also, the inhibition amounted to 48.5% in assay [19] and 14.1% in assay [20].
Consider `O=C1NC(=O)C(N2CCc3ccccc32)=C1c1ccc(Cl)cc1`, for which the inhibition in assay [1] came out at 4.67%; in [2], 8.78%; in assay [3], 12.7%; in [4] it was 2.02%; in [5], 2.75%; in [6] it was 6.09%. Further, the inhibition is 5.24% in [7]; 2.18% in assay [8]; 2.1% in assay [9]; 1.5% in [10]; 2.44% in assay [11]; 1.13% in assay [12]. Besides, the inhibition in assay [13] is 0.25%; in assay [14], 1.54%; in assay [15], 2.81%; in [16] it was -1.28%; in assay [17] it was 1.36%; in assay [18] it was 12.4%. Moreover, the figures for the inhibition in [19] and in assay [20] were 14.6% and 6.61%, respectively.
`O=C1Nc2ccc(C(=O)c3ccco3)cc2C1=Cc1cc(Cl)c(O)c(Cl)c1`: the inhibition in [1] worked out at 20.7%; in assay [2] it was 5.82%; in [3] it was 17.4%; in assay [4], 4.15%; in assay [5], 4.7%; in assay [6], 5.71%. The inhibition worked out at 3.98% in assay [7]; 1.08% in assay [8]; 2.14% in assay [9]; 1.31% in assay [10]; 3.21% in assay [11]; 5.2% in [12]. For the same compound, the inhibition in [13] was found to be 7.05%; in assay [14], 2.07%; in assay [15], 6%; in assay [16], 12.7%; in assay [17] it was 66.9%; in assay [18], 6.41%. The inhibition was 18.7% in [19] and 16.6% in assay [20].

For the origin of these results see ChEMBL document CHEMBL1961873, “Compounds: GSK PKIS; Assays: Nanosyn kinase panel” (2012).
